Screening data deposited in PubChem BioAssay by NMMLSC.
This is a sample that favours compounds with a hit; in the whole collection about 1.2% have one here.
RGS7-Gao reg = human RGS7-Galphao interaction regulation; Multiplexed bead flow cytometry, RGS7-Galphao binding; actives lie on both sides; 0.35% of 220,000 active; binding response (% of control), % at 10 µM; P09471; in the data active means binding response below about 49% or above about 150%; inconclusive means no clear call, values can overlap the other calls; inactive means in between;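 further: fluorescent Galphao held in activated GDP-AlF4 state binding bead-coupled RGS7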
Target sequence (P09471 whole entry, looked up): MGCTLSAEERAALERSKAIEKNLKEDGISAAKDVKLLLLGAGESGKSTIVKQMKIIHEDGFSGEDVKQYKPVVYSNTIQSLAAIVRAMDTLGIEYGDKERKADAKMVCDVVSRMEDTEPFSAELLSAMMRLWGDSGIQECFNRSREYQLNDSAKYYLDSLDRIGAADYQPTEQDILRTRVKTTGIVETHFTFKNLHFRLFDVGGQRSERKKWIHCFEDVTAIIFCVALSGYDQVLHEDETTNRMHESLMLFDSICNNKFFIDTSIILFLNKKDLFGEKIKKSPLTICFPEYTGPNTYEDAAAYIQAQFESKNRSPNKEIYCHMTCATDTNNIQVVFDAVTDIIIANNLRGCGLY
RGS16-Gao = regulators of human RGS16-Galphao interaction; binding response (% of control), % at 10 µM; O15492+P09471; bead-based flow cytometry RGS16-Galphao binding, fluorescence; actives lie on both sides; 0.38% of 220,000 active;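 further: Galphao activated by GDP with aluminum fluoride before binding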
Target sequence (O15492 whole entry, looked up): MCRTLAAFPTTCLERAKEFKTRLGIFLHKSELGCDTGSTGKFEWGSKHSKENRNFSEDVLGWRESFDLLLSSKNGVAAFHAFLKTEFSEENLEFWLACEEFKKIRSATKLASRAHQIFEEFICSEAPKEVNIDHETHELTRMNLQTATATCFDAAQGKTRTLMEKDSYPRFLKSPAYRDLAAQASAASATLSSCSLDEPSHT
Target sequence (P09471 whole entry, looked up): as the sequence (P09471 whole entry, looked up) above
GSH bead fluor = compound fluoresces at 488/530 nm on GSH beads. AID 1776. 0.25% of 190,000 active. fluorescence (KMESF) at 10 µM. GSH beads flow cytometry, compound fluorescence 488/530 nm; stronger effect = higher value; in the data active means fluorescence above about 89;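 further: glutathione beads carrying GST-tagged Bcl family fusion proteins plus one bare bead set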
RGS4-Gao reg = human RGS4-Galphao interaction regulation; Multiplexed bead flow cytometry, RGS4-Galphao binding; actives lie on both sides; binding response (% of control), % at 10 µM; 0.33% of 220,000 active; in the data active means binding response below about 49% or above about 150%; inactive means in between;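 further: fluorescent Galphao activated with aluminum fluoride binding bead-coupled RGS4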
Avidin fluor = avidin bead compound fluorescence profile | 0.38% of 220,000 active | fluorescence (KMESF) at 10 µM | AID 1775 | Avidin beads, compound fluorescence 488/530 nm, flow cytometry; stronger effect = higher value; in the data active means fluorescence above about 47
RGS8-Gao reg = human RGS8-Galphao interaction regulation; 0.34% of 220,000 active; AID 1423; multiplexed bead flow cytometry, RGS8-Galphao binding; actives lie on both sides; P09471; response (percent of control binding), % at 10 µM; in the data active means response below about 60% or above about 140%; inactive means in between;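 further: Galphao activated as the GDP aluminium fluoride complex binding bead-coupled RGS8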
RGS-Gao = regulators of human RGS4-Galphao interaction; shares compounds with RGS16-Gao; multiplexed bead flow cytometry, RGS–Galpha-o binding; RGS4–Galpha-o binding response, % at 10 µM; 99% of 1,600 active; AID 1504;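 further: fluorescently labeled Galpha-o bound to GDP with aluminium fluoride binding biotinylated RGS beads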
Avidin counter = interferes with biotinylated probe binding to avidin beads | shares compounds with RGS16-Gao | streptavidin beads, fluorescein-biotin binding, flow cytometry | inhibition, % at 10 µM | 1,700 tested, under 10 active | AID 1783;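 active means inhibition above 50%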;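 further: median green fluorescence of gated singlet beads compared with DMSO control wells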
RGS8-Gao single = confirmation of regulators of human RGS8-Galphao interaction; shares compounds with RGS16-Gao; bead-based flow cytometry RGS8-Galphao binding, fluorescence; actives lie on both sides; binding response (% of control), % at 10 µM; 3% of 1,700 active; in the data active means binding response below about 72% or above about 130%; inactive means in between;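 further: Galphao activated as GDP AlF4 complex before binding bead RGS8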
RGS7-Gao single = RGS7-Galphao interaction regulation, single point confirmation | 7.8% of 1,700 active | response (percent of control binding), % at 10 µM | bead-based flow cytometry RGS7-Galphao binding; actives lie on both sides | shares compounds with RGS16-Gao; in the data active means response below about 75% or above about 130%; inactive means in between;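 further: fluorescent Galphao activated with GDP and aluminum fluoride binding bead-coupled RGS7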
RGS16-Gao single = confirmation of regulators of human RGS16-Galphao interaction; 4% of 1,700 active; response (% of control binding), % at 10 µM; bead-based flow cytometry, RGS16-Galphao binding; actives lie on both sides; shares compounds with RGS16-Gao; AID 1838; in the data active means response below about 74% or above about 130%; inactive means in between;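 further: Galphao activated as the GDP aluminium fluoride complex binding bead-coupled RGS16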
RGS4-Gao single = confirmation of regulators of human RGS4-Galphao interaction; 4% of 1,700 active; AID 1840; shares compounds with RGS16-Gao; binding response (% of control), % at 10 µM; RGS4-Galphao binding, multiplexed bead flow cytometry; actives lie on both sides; in the data active means binding response below about 74% or above about 130%; inactive means in between
RGS19-Gao single = RGS19-Galphao interaction regulation, single point confirmation; 5% of 1,700 active; shares compounds with RGS16-Gao; bead-based flow cytometry RGS19-Galphao binding; actives lie on both sides; AID 1841; response (percent of control binding), % at 10 µM; in the data active means response below about 50% or above about 160%; inactive means in between
Of the large screens only hits and unclear results are named; the others gave an inactive call (follow-up assays come after a bar, where shown); [ ] = another dose, or the depositor's remark. Unless noted, how the calls were made is not given here.

CCCC(C(=O)c1ccccc1)n1cncn1 (stereo unspecified)	RGS16-Gao -9.0 | RGS-Gao 70 | Avidin counter inactive | RGS8-Gao single inactive | RGS7-Gao single inactive | RGS16-Gao single inactive | RGS4-Gao single inactive | RGS19-Gao single inactive
CCCN(CCC)c1nc(C#N)nc(N(CCC)CCC)n1	RGS8-Gao reg 48 | RGS-Gao 96 | Avidin counter inactive | RGS8-Gao single inactive | RGS7-Gao single inactive | RGS16-Gao single inactive | RGS4-Gao single inactive | RGS19-Gao single inactive
O=C(c1cc2n(n1)C(C(F)(F)F)CC(c1ccco1)N2)N1CCN(c2ccccn2)CC1 (stereo unspecified)	none (no result: RGS7-Gao reg, RGS16-Gao, RGS4-Gao reg, Avidin fluor, RGS8-Gao reg) | Avidin counter inactive | RGS8-Gao single inactive | RGS7-Gao single inactive | RGS16-Gao single inactive | RGS4-Gao single inactive | RGS19-Gao single inactive
NC(=O)C1=C[C@H](C2CCCCC2)C[C@H](OCc2ccc(CO)cc2)O1	none
O=c1c2c(C(F)(F)F)cc(C(F)(F)F)nc2[nH]n1-c1ccccc1	GSH bead fluor 89
O=C(Cn1nnc(-c2cc(C(F)(F)F)cc(C(F)(F)F)c2)n1)NNC(=S)Nc1ccc(Cl)cc1	RGS7-Gao reg inconclusive, RGS4-Gao reg 185[activator], RGS8-Gao reg 145[activator] (no result: GSH bead fluor) | Avidin counter inactive | RGS8-Gao single inactive | RGS7-Gao single inactive | RGS16-Gao single inactive | RGS4-Gao single inactive | RGS19-Gao single inactive
COc1ccc(C(=O)Nc2n[nH]c(-c3ccncc3)n2)cc1	none
CC(=O)Nc1cccc(NS(=O)(=O)c2ccccc2[N+](=O)[O-])c1	none
O=C(Cn1c2ccccc2c(=O)c2ccccc21)N/N=C/c1ccc(N2CCCC2)c([N+](=O)[O-])c1	none
Cc1ccsc1/C=N/n1c(-c2cc(-c3ccccc3)n[nH]2)n[nH]c1=S	RGS7-Gao reg inconclusive (no result: GSH bead fluor)
Cc1cc(C)n(CC(=O)n2c3c(c4ccccc42)CCCC3)n1	none (no result: RGS7-Gao reg, RGS16-Gao, RGS4-Gao reg, Avidin fluor, RGS8-Gao reg) | Avidin counter inactive | RGS8-Gao single inactive | RGS7-Gao single inactive | RGS16-Gao single inactive | RGS4-Gao single inactive | RGS19-Gao single inactive
COc1ccc(OCCOC(=O)c2cccc(-n3cnnn3)c2)cc1	RGS7-Gao reg 17, RGS16-Gao 4.0, RGS4-Gao reg 15, RGS8-Gao reg 29 | Avidin counter inactive | RGS8-Gao single inactive | RGS7-Gao single inactive | RGS16-Gao single inactive | RGS4-Gao single inactive | RGS19-Gao single inactive
CCOC(=O)c1c(C)n(C)c2ccc(O)c(CN3CCN(C)CC3)c12	RGS8-Gao reg 150.3[activator] | RGS-Gao 131.2 | Avidin counter inactive | RGS8-Gao single inactive | RGS7-Gao single inactive | RGS16-Gao single inactive | RGS4-Gao single inactive | RGS19-Gao single inactive
Cc1cccc(-c2nnc3sc(-c4ccccc4)nn23)c1	none (no result: RGS7-Gao reg, RGS16-Gao, RGS4-Gao reg, Avidin fluor, RGS8-Gao reg) | Avidin counter inactive | RGS8-Gao single inactive | RGS7-Gao single inactive | RGS16-Gao single inactive | RGS4-Gao single inactive | RGS19-Gao single inactive
O=C(C(Cc1ccccc1)n1cccc1)N1CCCCC1 (stereo unspecified)	none
O=C(Nc1ccccn1)C(=O)Nc1ccccn1	RGS7-Gao reg inconclusive (no result: GSH bead fluor)
Cc1ccc(C)c(NC(=S)c2ccc3ccccc3n2)c1	RGS7-Gao reg 8.0, RGS16-Gao 2.2, RGS4-Gao reg 19, RGS8-Gao reg 15 | Avidin counter inactive | RGS8-Gao single inactive | RGS7-Gao single inactive | RGS16-Gao single inactive | RGS4-Gao single inactive | RGS19-Gao single inactive
CCC(CO)n1c(=S)[nH]c2cc(OC)c(OC)cc2c1=O (stereo unspecified)	none
CCNc1nc(SCCOc2ccc(Br)cc2)nc(N(C)C)n1	none
C=CCn1c(=N)c(C#N)cc2c(=O)n3ccccc3nc21	GSH bead fluor 104
CC(C)(C)C1CCC2(CC1)CC(=O)c1ccccc1O2 (stereo unspecified)	RGS7-Gao reg inconclusive (no result: GSH bead fluor)
Cc1c(NC(=S)NC(=O)C2CCCCC2)c(=O)n(-c2ccccc2)n1C	RGS7-Gao reg 14.8, RGS16-Gao 13.3, RGS4-Gao reg 7.8, RGS8-Gao reg 17.4 | Avidin counter inactive | RGS8-Gao single inactive | RGS7-Gao single 67.0 | RGS16-Gao single inactive | RGS4-Gao single inactive | RGS19-Gao single inactive
N#CC(=C1N=c2ccccc2=N1)c1c(O)[nH]c2ccccc12	none
COc1ccc2c(c1)O[C@@H](c1cccc(C(F)(F)F)c1)[C@H](OC(=O)NCCc1ccc(OC)c(OC)c1)C2=O	none
Cc1nnc(SCc2nnc(-c3ccccc3)o2)n(N)c1=O	GSH bead fluor 264
O=C(CSc1nnnn1-c1ccccc1)Nc1ncc2c(n1)CC(c1ccco1)CC2=O (stereo unspecified)	RGS7-Gao reg 39, RGS4-Gao reg 35, RGS8-Gao reg 57 | Avidin counter inactive | RGS8-Gao single inactive | RGS7-Gao single inactive | RGS16-Gao single inactive | RGS4-Gao single inactive | RGS19-Gao single inactive
NC(=O)c1nn(-c2ccc(Cl)cc2Cl)c(=O)cc1O	none
Cc1cc2cc3c(cc2nc1SCC(=O)Nc1nc(C)c(C)s1)OCO3	RGS4-Gao reg 164[activator] | Avidin counter inactive | RGS8-Gao single inactive | RGS7-Gao single inactive | RGS16-Gao single inactive | RGS4-Gao single inactive | RGS19-Gao single inactive
CN(C)S(=O)(=O)c1ccc(C(=O)NCC(=O)N/N=C/c2ccccc2Cl)cc1	none
